The values below come from PubChem BioAssay (NCI).

Holding throughout (test): NCI-60 one-dose screen, 48 h (100 = growth as untreated, 0 = no growth, -100 = all killed)
In one assay the test system is NCI-H23 lung. The note with it: 10 µM unless noted.
In another assay the test system is NCI-H226 lung. The note with it: 10 µM unless noted.
The next assay relates to NCI-H322M lung. The settings on record: 10 µM unless noted.
The subject of another assay is NCI-H460 lung. The note with it: 10 µM unless noted.
Another assay concerns HOP-92 NSCLC. The settings on record: 10 µM.
A further assay has as its system NCI-H522 lung. The settings on record: 10 µM.
For the next assay, the system named is A549/ATCC NSCLC. The settings on record: 10 µM unless noted.
A further assay deals with 786-0 renal. The settings on record: 10 µM unless noted.
A further assay relates to HOP-62 NSCLC. The settings on record: 10 µM unless noted.
The test system of a further assay is COLO 205 colon. The settings on record: 10 µM unless noted.

Each structure is given as a SMILES string. This is part of a sample that, as a whole, favours compounds with a hit. Of some 83,000 tested, about 20% had one in any assay.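 Testing used 96-well plates and a 48-hour single-concentration exposure. Example: -40 means 40% of the starting cells died.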 A number with no mark means an inactive call. Calls of active or inactive are those of the source. The calls were made as follows: active = growth percent below 10; inactive = the rest.

As to `Cc1nc2c(nnn2-c2ccccc2)c2nc(-c3ccc(Cl)cc3)oc(=O)c12`, the growth with NCI-H23 lung is 116%; in the assay with NCI-H226 lung, 92.8%; in the assay on NCI-H322M lung, 103%; with NCI-H460 lung, 115%; in the assay with HOP-92 NSCLC, 117%; in the assay on NCI-H522 lung, 99.7%. Also, the growth in the assay on A549/ATCC NSCLC is 111%; in the assay with 786-0 renal it was 105%.

Consider `CCCCCSc1ccc2nc(NC(=O)OCCC)sc2c1`, for which the growth was 25.5% in the assay with NCI-H23 lung; 30.1% in the assay with NCI-H226 lung; 50% in the assay on NCI-H322M lung; 13.9% with NCI-H460 lung; 36.3% in the assay with HOP-92 NSCLC; 29.4% in the assay with NCI-H522 lung. Also, the growth was 46.4% in the assay with A549/ATCC NSCLC and 31.1% with 786-0 renal.

With `CC[n+]1c(C)ccc2cc(C)ccc21`, the growth in the assay on NCI-H23 lung was 96%; in the assay with NCI-H226 lung, 93.6%; in the assay on NCI-H322M lung it was 111%; with HOP-62 NSCLC it was 97.5%; in the assay on A549/ATCC NSCLC it was 75.3%; in the assay with COLO 205 colon, 101%.

Take `C=C(C)[C@@H]1CC[C@]2(COC(=O)c3ccccc3C(=O)O)CC[C@]3(C)[C@H](CC[C@@H]4[C@@]5(C)CCCNC(C)(C)[C@@H]5CC[C@]43C)[C@@H]12`: the growth in the assay with NCI-H23 lung was 80.7%; in the assay on NCI-H226 lung, 66.3%; in the assay on NCI-H322M lung, 93.3%; in the assay with NCI-H460 lung, 55.9%; with HOP-92 NSCLC, 86.1%; with NCI-H522 lung, 78.3%. For the same compound, the results for the growth in the assay on A549/ATCC NSCLC and with 786-0 renal were 61.4% and 84.4%, respectively.

For the compound `C=CCC(CCC(CC=C)C(=O)OCC)C(=O)OCC` (stereo not given), the growth in the assay on NCI-H23 lung is 108%; with NCI-H226 lung it was 104%; with NCI-H322M lung, 83.3%; in the assay on HOP-62 NSCLC, 103%; in the assay on A549/ATCC NSCLC it was 106%; with 786-0 renal, 98.5%. The growth in the assay on COLO 205 colon was 110%.

Consider `COc1cc(Cn2ccc3c2-c2oncc2CC3)cc(OC)c1`, for which the growth in the assay on NCI-H23 lung was 30.1%; in the assay on NCI-H226 lung, 67.4%; in the assay on NCI-H322M lung, 33.2%; with NCI-H460 lung it was 7.4% (active); in the assay with HOP-92 NSCLC it was 57.5%; in the assay on NCI-H522 lung, 29.3%. The growth in the assay with A549/ATCC NSCLC is 36%; with 786-0 renal it was 50.9%.

For the compound `Cc1sc(NC(=O)c2ccc(C(C)(C)C)cc2)c(C(=O)O)c1C`, the growth is 62.9% in the assay on NCI-H23 lung; 92.3% with NCI-H226 lung; 97.3% in the assay with NCI-H322M lung; 50.9% with NCI-H460 lung; 66.3% in the assay with HOP-92 NSCLC; 56.3% in the assay with NCI-H522 lung. Moreover, the growth in the assay on A549/ATCC NSCLC is 24.4%; in the assay with 786-0 renal, 73.8%.

With `CCCCCSc1ccc2nc(NC(=O)OCC)sc2c1`, the growth in the assay with NCI-H23 lung was 18.5%; with NCI-H226 lung, 21.7%; in the assay with NCI-H322M lung, 41.3%; in the assay with NCI-H460 lung, 10.5%; in the assay with HOP-92 NSCLC, 31.7%; in the assay with NCI-H522 lung it was 20.8%. Moreover, the growth with A549/ATCC NSCLC is 34.6%; with 786-0 renal, 33.6%.

`CCOC(=O)c1c(C)oc2ncnc(Nc3ccc(NC(=O)Nc4ccc(CC)cc4)cc3)c12`: the growth in the assay on NCI-H23 lung is 90.7%; in the assay with NCI-H226 lung, 104%; in the assay on NCI-H322M lung, 102%; in the assay on NCI-H460 lung, 106%; in the assay with HOP-92 NSCLC, 94.3%; in the assay with NCI-H522 lung, 83.5%. The results for the growth in the assay on A549/ATCC NSCLC and in the assay with 786-0 renal were 89.2% and 99.8%, respectively.

In the case of `CCS(=O)(=O)OCCO[C@H]1Cc2cc3ccc(=O)oc3cc2OC1(C)C`, the growth in the assay with NCI-H23 lung was 105%; in the assay with NCI-H226 lung, 98.4%; in the assay on NCI-H322M lung it was 111%; in the assay with NCI-H460 lung, 105%; with HOP-92 NSCLC, 103%; in the assay with NCI-H522 lung, 89.1%. Further, the growth was 97.3% with A549/ATCC NSCLC and 106% with 786-0 renal.

Regarding `COc1ccc(/C=C/C(=O)/C=C/c2cc3ccccc3[nH]c2=O)cc1`, the growth in the assay on NCI-H23 lung was 70.4%; in the assay with NCI-H226 lung it was 90.9%; in the assay with NCI-H322M lung, 109%; in the assay on NCI-H460 lung it was 92.7%; in the assay on HOP-92 NSCLC, 89.8%; in the assay on NCI-H522 lung, 48.8%. Also, the figures for the growth in the assay with A549/ATCC NSCLC and in the assay on 786-0 renal were 51.3% and 93.1%, respectively.

With `COC(=O)/C=C/c1cc(O)c2oc(-c3ccc(O)c(O)c3)c(C(=O)OC)c2c1`, the growth is 30.4% in the assay on NCI-H23 lung; 18.2% in the assay on NCI-H226 lung; 48.7% in the assay on NCI-H322M lung; 29.1% in the assay with NCI-H460 lung; 56.1% with HOP-92 NSCLC; -0.902% (active) with NCI-H522 lung. Moreover, the growth in the assay with A549/ATCC NSCLC is 57.2%; in the assay on 786-0 renal, 44.2%.

Consider `COc1ccccc1Nc1nnc(COc2ccc(CNC(=O)CCCC/C=C/C(C)C)cc2OC)o1`, for which the growth with NCI-H23 lung is 92.2%; with NCI-H226 lung, 79.7%; in the assay with NCI-H322M lung it was 97.4%; with NCI-H460 lung, 105%; with HOP-92 NSCLC, 79.1%; in the assay with NCI-H522 lung, 81%. Also, the growth with A549/ATCC NSCLC is 99.3%; in the assay on 786-0 renal, 96.2%.

In the case of `COc1cc(OC)cc(-c2ccc(-c3ccc(C(=N)N)cc3)s2)c1`, the growth with NCI-H23 lung is -77.5% (active); in the assay with NCI-H226 lung, -67.5% (active); with NCI-H322M lung, -89.3% (active); with NCI-H460 lung, -88.5% (active); with HOP-92 NSCLC, -80.6% (active); in the assay on NCI-H522 lung it was -58.2% (active). For the same compound, the growth is -41.5% (active) in the assay on A549/ATCC NSCLC and -60.2% (active) with 786-0 renal.

In the case of `c1ccc(Nc2ncc3c(n2)-c2cccn2CC3)cc1`, the growth in the assay on NCI-H23 lung is 98.7%; with NCI-H226 lung, 59.2%; in the assay on NCI-H322M lung, 86.9%; in the assay with NCI-H460 lung it was 95.9%; with HOP-92 NSCLC, 77.4%; in the assay on NCI-H522 lung, 85.8%. Further, the growth in the assay with A549/ATCC NSCLC was 113%; in the assay with 786-0 renal, 98.7%.

In the case of `N=C(N)c1ccc(-c2ccc(-c3ccc(Cl)cc3)s2)s1`, the growth in the assay with NCI-H23 lung was -69.9% (active); with NCI-H226 lung, -53.3% (active); in the assay with NCI-H322M lung it was -74.9% (active); in the assay with NCI-H460 lung it was -66.2% (active); in the assay on HOP-92 NSCLC, -71.6% (active); in the assay with NCI-H522 lung, -2.36% (active). Moreover, the growth was -69.1% (active) in the assay on A549/ATCC NSCLC and -62.6% (active) with 786-0 renal.
